Vaccinia mCherry – vaccinia inhibition (mCherry reporter); Vaccinia virus mCherry reporter infection, fluorescence; Potency, µM (titrated, usually from 36.5 µM), for the others: top-dose activity change, negative = inhibition, actives largely listed as inhibitors; hit rate 0.63% among 310,000; calls by dose curve; tested in A549 cells; also: potency is read from the fitted curve at half-maximal effect; nearly all actives have a fitted effect of over 35% in size
VACV Venus inh – inhibitors of vaccinia virus (Venus reporter); Vaccinia virus Venus reporter expression, fluorescence; Potency, µM (top dose mostly 36.5 µM), for the others: at the highest dose activity change, negative = inhibition, hits mostly inhibitors; hit rate 0.46% among 330,000; AID 720580; calls by dose curve; tested in A549 cells; also: potency is read from the fitted curve at half-maximal effect; nearly all actives have a fitted effect of over 30% in size
Lassa entry inh – blocks Lassa virus binding to or entry into cells | Lassa virus pseudotype entry inhibition, cell reporter | hit rate 1.2% among 300,000 | Potency, µM (doses to about 37.9 µM), inactives show top-dose activity change, negative = inhibition, most hits filed as inhibitors; calls by dose curve; tested in HEK293 cells; also: potency is read from the fitted curve at half-maximal effect; nearly all actives have a fitted effect of over 50% in size
FMDV inh – foot and mouth disease virus antiviral activity. Potency, µM (titrated, usually from 57.9 µM), without a hit: at the highest dose activity change, negative = inhibition, usual class: inhibitors. FMDV antiviral cell-based qHTS. hit rate 1.2% among 410,000; calls by dose curve; tested in HEK293T cells; also: read-out not given here; potency is read from the fitted curve at half-maximal effect; nearly all actives have a fitted effect of over 45% in size
HCMV inh – blocks human cytomegalovirus replication. HFF cells, HCMV-luciferase reporter, 72 h; hits give low values. activity change, negative = inhibition, % at 57.5 µM. hit rate 4.5% among 410,000. AID 1259415; in the data active = activity change below about -60%; inconclusive = no clear call, values can overlap the other calls; inactive = above about -39%
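Human foreskin fibroblasts infected with luciferase-reporter HCMV at MOI 1 PFU/cell, compounds at two doses. Luciferase measured 72 h post infection; normalized to buffer-only basal and Salinomycin (10uM) controls.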
Marburg entry inh – inhibitors of Marburg virus binding or cell entry. Potency, µM (titrated, usually from 37.8 µM), for inactives: at the top dose activity change, negative = inhibition, most hits filed as inhibitors. Marburg virus pseudotyped entry inhibition, cell reporter. AID 540276. hit rate 1.8% among 300,000; calls by dose curve; tested in HEK293 cells; also: potency is read from the fitted curve at half-maximal effect
Active calls of the source: *; i = inactive; ? = inconclusive; nt = no result given; ! = not confirmed by another sample; [ ] = remark or other dose. Hits are enriched below; roughly 6.5% of the tested compounds scored in any of these assays. % is scaled to controls: 0 for no effect and ±100 for the full control effect.

SMILES	Vaccinia mCherry	VACV Venus inh	Lassa entry inh	FMDV inh	HCMV inh	Marburg entry inh
CCOC(=O)c1[nH]c(C)c(C(=O)N2CCc3ccccc32)c1C	nt	?	?	-11%	-92*	?
CCC(=O)Nc1ccc(NC(=O)c2ccccn2)cn1	-18%	-4%	10µM*	13%	107	?
COc1cc(-c2nc(C)cnc2C)cc2c1OCCN(C(=O)Cn1nc(-c3ccccc3)c3ccccc3c1=O)C2	-5%	6%	nt	3%	nt	nt
CC(C)c1ccc(/C=C/C(=O)NC(=S)Nc2ccc(CN3CCOCC3)cc2)cc1	i	-12%	?	20µM*	?	?
Cc1cc(N2CCCCC2)nc2ccc(NC(=O)c3cccc(F)c3)cc12	-13%	-13%	?	-10%	-80*	?
Cn1c(Cc2ccccc2)nnc1SCc1cc(=O)n2ccsc2n1	-4%	-2%	10%	18%	-63*	1%[46.1 µM]
COc1cc(C(=O)OCC(C)=O)cc(NC(=O)c2ccco2)c1OC	nt	nt	nt	-30%	-69*	nt
Cc1cc(C)nc(NC(N)=NCCc2ccccc2)n1	?	?	?	?	-96*	7.1µM*
COc1ccc(C(C)C)cc1S(=O)(=O)NCCc1c(C)[nH]c2ccc(C)cc12	-27%	-19%	-28%[46.1 µM]	47%	15	?
Cc1cc(NC(=O)C2CCN(S(=O)(=O)c3cccc4nsnc34)CC2)ccc1Br	i	-12%	21%[46.1 µM]	-21%	?	-7%[46.1 µM]
COc1cc(-c2cnc3c(NC=O)cc(-c4ccccc4)cn23)cc(OC)c1OC	-23%	?	nt	?	?	nt
O=C(CSc1ccsc1[N+](=O)[O-])N1CCCCCC1	nt	nt	nt	16%	-72*	nt
CCn1c2ccccc2c2cc(NC(=O)COc3ccc(OC)cc3)ccc21	nt	nt	-12%	-19%	-27	?
FC(F)Oc1ccc(-n2cc(-c3ccccc3)[n+]3c2CCCCC3)cc1	-15%	-13%	?	?	-21	?
COc1ccc(-c2nc(-c3ccc4c(c3)OCO4)[nH]c2-c2ccc(OC)cc2)cc1	?	?	?	?	-102*	?
COc1ccc([C@H]2CC(=O)C=C(c3ccccc3)C2)cc1	i	-8%	nt	5%	nt	nt
CCCCC1(Cc2cccc([N+](=O)[O-])c2)C(=O)N(c2ccccc2)N(c2ccccc2)C1=O	-10%	-30%	?	?	-64*	16µM*
O=C(NC(c1ccc(Cl)cc1)c1c(O)ccc2ccccc12)c1ccccc1 (centres undefined)	10µM*	?	?	?	-101*	?
COc1cc(C(=O)Oc2ccccc2/C=N/NC(=O)c2ccc(Cl)cc2Cl)cc(OC)c1OC	nt	?	?	15%	-100*	?
NC(=O)CC[C@H](NC(=O)c1ccc(F)cc1)C(=O)N1CCN(Cc2ccc3c(c2)OCO3)CC1	-19%	-7%	-12%	-19%	-70*	9%
O=Nc1c(O)[nH]c2ccc(Cl)c(Cl)c12	14µM*	?	4%[46.1 µM]	-9%	-3	?
CCCn1c2c(c(=N)c3c1CCC3)CCC2	-11%	-25%	-7%	?	-74*	?
COc1ccc(C(=O)N2CCc3ccc(NC(=O)c4ccccn4)cc3C2)cc1F	nt	nt	nt	?	-89*	nt
COc1ccc(CN2CCN(S(=O)(=O)c3ccc(NC(C)=O)cc3)CC2)cc1OC	-11%	-28%	?	nt	?	0%
CC(C)(C)Cc1c(-c2ccc(F)cc2)nc2ccc(Br)cn12	-16%	-15%	nt	-28%	-76*	nt
COc1ccccc1C1CN(CCNC(=O)c2cnsn2)Cc2ccccc2O1 (centres undefined)	-21%	-5%	nt	9%	nt	nt
CC(C)COC(=O)N(C)c1ccc(C(O)(C(F)(F)F)C(F)(F)F)cc1	nt	?	3.5µM*	?	8	5%
C=C(Br)CO[C@@H]1C=C[C@@H](c2ccccc2)O[C@@H]1COC	nt	nt	nt	nt	nt	9%[14.2 µM]
CS(=O)(=O)c1ccc(-c2nccc3[nH]nc(-c4cccc(F)c4)c23)cc1	nt	nt	nt	nt	-15	nt
COc1ccc(OC)c(C2SCCN2S(=O)(=O)c2cccc(C(F)(F)F)c2)c1 (centres undefined)	-16%	-10%	-14%	nt	-61*	-24%

Assay outcomes (PubChem BioAssay)
